The record followed here is article PMC5540273 (PLoS ONE, 2017).

SMILES strings stand for the structures.

Among the test systems are MAPKAPK5; MARK1; MARK2; MARK3; MARK4; MAST1.
What all share (settings): concentration: 1 μM, replicates: in singlicate; n = 1
A further experiment concerns T1, MEK1.
T1 construct: gene MAP2K1

The test system of the next experiment is T2, MEK2.
T2 construct: gene MAP2K2

A further experiment deals with T3, MEK3.
T3 construct: gene MAP2K3

For another experiment, the system named is T4, MEK4.
T4 construct: gene MAP2K4
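Note: KINOMEscan kinase panel screen.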

For the compound `O=C(Nc1n[nH]c2cc(-c3ccoc3)ccc12)C1CC1` [SB-738481], the “%Inh” value in the experiment on MAPKAPK5 came out at 10%; in the experiment with MARK1 it was 11%; in the experiment with MARK2, 15%; with MARK3 it was 0%; in the experiment with MARK4 it was 0%; with MAST1, 37%. The “%Inh” value with MEK1 worked out at 2%; in the experiment with MEK2, 18%; in the experiment on MEK3 it was 23%; in the experiment with MEK4, 3%.

Take `FC(F)(F)c1ccc(/C=C/c2cncnc2Nc2ccc3[nH]c(Cc4ccccc4)nc3c2)cc1` [GW709199]: the “%Inh” value was determined as 0% in the experiment on MAPKAPK5; 0% in the experiment on MARK1; 0% in the experiment with MARK2; 28% with MARK3; 8% with MARK4; 5% in the experiment on MAST1. Moreover, the “%Inh” value in the experiment on MEK1 is reported as 0%; in the experiment on MEK2 it was 25%; in the experiment with MEK3, 0%; in the experiment on MEK4, 0%.

As for `Cc1ccc(C(=O)N2CC[C@@H](O)C2)cc1-n1c(C)cc(OCc2ccc(F)cc2F)c(Br)c1=O`, the “%Inh” value in the experiment with MAPKAPK5, in the experiment on MARK1, in the experiment with MARK2, in the experiment on MARK3, with MARK4 and in the experiment on MAST1 was 0% each time. In addition, the “%Inh” value in the experiment on MEK1 is reported as 0%; in the experiment on MEK2 it was 36%; with MEK3, 0%; in the experiment on MEK4, 0%.

On to `CC(=O)N1CCN(c2ccc(Nc3nccc(-c4sc(C(C)C)nc4-c4cccc(NS(=O)(=O)c5cccc(Cl)c5)c4)n3)cn2)CC1` [GSK1660437], for which the “%Inh” value with MAPKAPK5 came to 0%; in the experiment with MARK1, 0%; with MARK2, 0%; in the experiment with MARK3, 0%; in the experiment on MARK4 it was 12%; with MAST1 it was 0%. For the same compound, the “%Inh” value with MEK1 is 1%; in the experiment on MEK2 it was 0%; in the experiment with MEK3, 23%; in the experiment on MEK4 it was 99.2%.

As to `O=C(Nc1n[nH]c2nc(-c3ccc(O)cc3)ccc12)C1CC1` [SB-710363], the “%Inh” value in the experiment on MAPKAPK5 worked out at 4%; in the experiment with MARK1, 0%; with MARK2, 38%; with MARK3, 0%; in the experiment on MARK4 it was 0%; with MAST1, 36%. Moreover, the “%Inh” value in the experiment on MEK1 turned out to be 0%; in the experiment with MEK2, 8%; with MEK3 it was 36%; with MEK4, 10%.

With `COc1cc(Nc2nccc(-c3c(-c4cccc(NC(=O)c5c(F)cccc5F)c4)nn4ncccc34)n2)cc(OC)c1OC` [GSK327238], the “%Inh” value was 0% in the experiment with MAPKAPK5; 53% in the experiment on MARK1; 18% with MARK2; 30% in the experiment on MARK3; 56% with MARK4; 0% in the experiment with MAST1. For the same compound, the “%Inh” value with MEK1 is 98.5%; in the experiment on MEK2, 98.4%; in the experiment with MEK3, 12%; in the experiment on MEK4, 46%.

Regarding `Cc1cccc(Nc2nc(N[C@H]3CCNC3)ncc2C(N)=O)c1.Cl` [GSK2197149], the “%Inh” value came out at 0% in the experiment on MAPKAPK5; 0% in the experiment on MARK1; 19% with MARK2; 0% in the experiment with MARK3; 4% in the experiment with MARK4; 0% with MAST1. Besides, the “%Inh” value in the experiment on MEK1 is reported as 31%; in the experiment with MEK2, 31%; in the experiment with MEK3, 85%; with MEK4, 66%.

Turning to `CCCCc1nn2ncccc2c1-c1ccnc(Nc2ccc(N3CCN(C)CC3)cc2)n1` [GW684941], the “%Inh” value in the experiment with MAPKAPK5 came to 0%; in the experiment with MARK1 it was 0%; with MARK2, 0%; in the experiment with MARK3, 32%; with MARK4, 0%; in the experiment on MAST1, 31%. The “%Inh” value was 0% in the experiment with MEK1, 0% in the experiment with MEK2, 0% in the experiment with MEK3 and 32% in the experiment with MEK4.

For `Nc1ncc(-c2ccc3nccc(-c4ccncc4)c3c2)cc1S(=O)(=O)N1CCOCC1` [GSK1627798], the “%Inh” value in the experiment with MAPKAPK5, with MARK1, with MARK2, with MARK3, in the experiment on MARK4 and in the experiment with MAST1 was 0% in each case. The “%Inh” value in the experiment on MEK1 turned out to be 0%; in the experiment on MEK2, 0%; with MEK3 it was 24%; in the experiment with MEK4, 52%.

On to `O=C(Nc1ccccc1F)NC1CCN(c2ccnc(Nc3ccc(F)cc3)n2)CC1` [GSK1379800], for which the “%Inh” value in the experiment with MAPKAPK5 was determined as 0%; with MARK1, 0%; with MARK2 it was 0%; in the experiment with MARK3 it was 0%; in the experiment on MARK4 it was 2%; with MAST1, 0%. Further, the “%Inh” value with MEK1 was determined as 0%; in the experiment on MEK2 it was 0%; in the experiment with MEK3, 0%; with MEK4, 4%.
